Experimental data reported in PubChem BioAssay AID504333 (National Center for Advancing Translational Sciences (NCATS), 2011).
The whole screen tested about 360,000 compounds, of which about 16,000 (4.4%) were called active. Inconclusive results (about 9%) are left out. Calls come from the whole dose curve; as a rule, active = well fitted inhibition curve with a large enough effect; inconclusive = small, poorly fitted or top-dose-only effect; inactive = no such curve, though single readings can be large or run the other way. The sample as a whole holds a higher share of actives than the screen did.

Each compound was assayed against Bromodomain adjacent to zinc finger domain protein 2B (Homo sapiens) (UniProt Q9UIF8) (assay: qHTS Assay for Inhibitors of BAZ2B). Settings: AlphaScreen BAZ2B-H3K14Ac peptide displacement; series mostly up to 114 µM; activity change, negative = inhibition: at the top concentration.
In short: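 Complex of BAZ2B and biotin-H3K14Ac (50 nM apiece) forms over 30 min at RT, then faces library compounds up to 110 uM for another 30 min; AlphaScreen beads added, 20 min dark incubation, luminescence read.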
% is set by controls: 0 for no effect and ±100 for the full control effect; potency is the fitted concentration of half-maximal effect.
Note: nearly all actives have a fitted effect of over 60% in size.

Bromodomain adjacent to zinc finger domain protein 2B (Homo sapiens), sequence (Q9UIF8 whole entry, looked up, the tested form may be a part): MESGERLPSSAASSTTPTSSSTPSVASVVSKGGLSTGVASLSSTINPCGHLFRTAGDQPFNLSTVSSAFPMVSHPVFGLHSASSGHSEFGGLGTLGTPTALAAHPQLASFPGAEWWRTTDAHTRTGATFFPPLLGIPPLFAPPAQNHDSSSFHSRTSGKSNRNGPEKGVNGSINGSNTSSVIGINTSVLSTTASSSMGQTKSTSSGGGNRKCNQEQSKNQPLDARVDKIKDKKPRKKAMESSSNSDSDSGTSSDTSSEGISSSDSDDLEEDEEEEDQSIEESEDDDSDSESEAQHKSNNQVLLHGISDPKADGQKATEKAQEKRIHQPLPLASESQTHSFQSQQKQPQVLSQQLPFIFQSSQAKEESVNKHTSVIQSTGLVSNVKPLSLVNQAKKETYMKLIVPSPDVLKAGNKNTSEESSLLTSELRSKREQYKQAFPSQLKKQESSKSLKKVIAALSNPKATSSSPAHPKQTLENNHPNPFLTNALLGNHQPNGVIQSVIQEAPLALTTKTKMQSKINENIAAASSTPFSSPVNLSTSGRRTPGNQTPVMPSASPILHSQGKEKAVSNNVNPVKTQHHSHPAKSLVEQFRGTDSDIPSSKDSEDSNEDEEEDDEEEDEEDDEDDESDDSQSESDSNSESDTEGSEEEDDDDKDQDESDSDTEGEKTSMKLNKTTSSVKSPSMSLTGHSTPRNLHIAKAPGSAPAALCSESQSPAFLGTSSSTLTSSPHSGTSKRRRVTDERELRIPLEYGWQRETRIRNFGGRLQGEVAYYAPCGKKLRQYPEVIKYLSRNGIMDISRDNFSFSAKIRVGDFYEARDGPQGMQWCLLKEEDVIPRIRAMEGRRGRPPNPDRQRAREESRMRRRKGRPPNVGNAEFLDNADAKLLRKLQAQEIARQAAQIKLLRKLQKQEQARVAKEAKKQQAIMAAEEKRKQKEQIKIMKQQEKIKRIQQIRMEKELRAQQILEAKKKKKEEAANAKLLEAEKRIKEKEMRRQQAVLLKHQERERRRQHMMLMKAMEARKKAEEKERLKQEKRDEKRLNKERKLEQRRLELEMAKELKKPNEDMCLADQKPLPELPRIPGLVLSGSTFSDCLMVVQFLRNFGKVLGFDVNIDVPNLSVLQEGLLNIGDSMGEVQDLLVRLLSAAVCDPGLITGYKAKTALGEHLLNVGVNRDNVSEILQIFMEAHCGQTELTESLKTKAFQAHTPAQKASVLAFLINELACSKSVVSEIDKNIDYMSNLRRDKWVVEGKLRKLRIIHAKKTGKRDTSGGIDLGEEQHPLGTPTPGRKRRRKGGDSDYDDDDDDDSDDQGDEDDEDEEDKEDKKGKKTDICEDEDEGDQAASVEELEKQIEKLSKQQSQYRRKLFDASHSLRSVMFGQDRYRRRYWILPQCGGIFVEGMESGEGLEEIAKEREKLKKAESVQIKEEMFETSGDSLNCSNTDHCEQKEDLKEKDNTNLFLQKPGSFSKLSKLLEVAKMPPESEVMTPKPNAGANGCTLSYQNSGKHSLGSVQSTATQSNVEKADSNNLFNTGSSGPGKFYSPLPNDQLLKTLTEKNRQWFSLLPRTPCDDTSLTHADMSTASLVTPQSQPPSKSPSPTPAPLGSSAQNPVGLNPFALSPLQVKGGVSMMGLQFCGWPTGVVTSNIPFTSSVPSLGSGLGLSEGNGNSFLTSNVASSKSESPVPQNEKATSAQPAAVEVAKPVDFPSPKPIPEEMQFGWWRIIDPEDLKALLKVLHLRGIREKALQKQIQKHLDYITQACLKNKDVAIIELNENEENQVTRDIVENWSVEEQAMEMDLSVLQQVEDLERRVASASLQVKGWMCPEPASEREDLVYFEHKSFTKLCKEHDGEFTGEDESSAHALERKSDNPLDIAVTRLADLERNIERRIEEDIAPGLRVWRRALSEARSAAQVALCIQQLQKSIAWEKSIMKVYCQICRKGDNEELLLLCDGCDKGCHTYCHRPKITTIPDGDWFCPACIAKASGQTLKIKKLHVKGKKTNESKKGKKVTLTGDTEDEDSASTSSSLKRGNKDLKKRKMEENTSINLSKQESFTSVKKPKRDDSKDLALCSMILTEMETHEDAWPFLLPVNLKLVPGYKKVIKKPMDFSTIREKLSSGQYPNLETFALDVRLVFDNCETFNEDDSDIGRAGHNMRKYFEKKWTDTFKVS

| Structure (SMILES) | Potency | activity change, negative = inhibition |
| --- | --- | --- |
| Cc1cc2c(cc1C)N(C(=O)CN1C(=O)c3ccccc3C1=O)C(C)(C)c1ssc(=S)c1-2 | 8.91 µM (active) | – |
| COc1ccc(N2C(=O)CS(=O)(=O)C23C(=O)N(Cc2ccc(C)cc2)c2ccccc23)cc1Cl (centres undefined) | – | 1.71% [at 57.1 µM] (inactive) |
| COc1ccccc1CNC(=O)CCn1c(=O)c2ccccc2n(CC(=O)Nc2cccc(Cl)c2)c1=O | 79.4 µM (active) | – |
| COc1ccc(CNC(=O)COCc2cc(-c3cccs3)on2)cc1OC | – | -0.39% (inactive) |
| COc1ccccc1Cc1nc2ccccc2nc1SCC(=O)N1CCCc2ccccc21 | – | -3.57% (inactive) |
| Cc1cccc(C)c1NC(=O)CNC(=O)c1ccc2c(c1)OCCO2 | – | 7.19% (inactive) |
| COc1ccc(CCNCc2c(C(=O)O)c(C)n(Cc3cccc(C)c3)c2C)cc1OC | – | -16.7% (inactive) |
| CCC(=O)Nc1sc(C(=O)Nc2ccccc2)c(C)c1C(=O)OC | – | -18% (inactive) |
| CCc1ccccc1NC(=O)CSc1nc(C)c(C(=O)Nc2ccccc2)c(-c2ccc(Cl)cc2)c1C#N | – | 0.0077% (inactive) |
| Cc1ccc(NC(=O)c2ccc3[nH]c(C)cc(=O)c3c2)c(C)c1 | – | 0.886% (inactive) |
| Cc1ccc(OCCSc2nc(-c3cccs3)nc3cc(=O)[nH]n23)cc1Cl | 50.1 µM (active) | – |
| O=C(CN1CCN(S(=O)(=O)/C=C/c2ccccc2)CC1)NC(=O)NCc1ccco1 | 50.1 µM (active) | – |
| O=S(=O)(c1cccs1)N1CCN(Cc2ccccc2)CC1 | – | 4.84% (inactive) |
| CCN1CCc2nc3sc(C(=O)Nc4ccccc4OC(F)(F)F)c(N)c3cc2C1 | – | -35% (inactive) |
| COc1ccc(SCc2cc(=O)c3ccc(C)c(C)c3[nH]2)cc1 | – | 8.96% (inactive) |
| CC(C)CNc1ncnc2c1nnn2C | – | -10.3% (inactive) |
| COc1cc(/C=C/C2=CC(C)(C)NC(=S)N2)cc(OC)c1OC | – | -25.7% (inactive) |
| Cc1cc(NS(=O)(=O)c2ccc3oc(=O)c4ncn(C)c4c3c2)ccc1Br | – | 6.88% (inactive) |
| CCc1ccccc1NC(=O)c1ccc2nc(CCc3ccccc3)oc2c1 | – | -26% (inactive) |
| CN(C)S(=O)(=O)c1cccc(-c2nn(-c3ccccc3)cc2/C=C2\SC(=S)N(CC(=O)O)C2=O)c1 | 50.1 µM (active) | – |
| Cc1ccc(S(=O)(=O)N2[C@@H](c3ccccc3F)C(C(=O)O)=CC[C@H]2c2ccc(Cl)cc2)cc1 | – | -5.93% (inactive) |
| N#Cc1ccc(OCc2nnc(-c3ccc([N+](=O)[O-])cc3)o2)cc1 | – | -18.3% (inactive) |
| Cc1ccc(C)c(N2CCN(S(=O)(=O)c3ccc4c(c3)C(C(C)C)C(=O)N4)CC2)c1 (centres undefined) | – | -11.9% [at 57.1 µM] (inactive) |
| O=C(CN1CCN(c2ccc(F)cc2)CC1)Nc1ccccc1 | – | 6.8% (inactive) |
| COc1cccc(N2CCN(S(=O)(=O)c3ccc4c(c3)CCCN4C(C)=O)CC2)c1 | – | -16.9% (inactive) |

| Structure (SMILES) | Potency | activity change, negative = inhibition |
| --- | --- | --- |
| C/C(=C/c1ccccc1)C(=O)N1CCN(c2ccccc2)CC1 | 56.2 µM (active) | – |
| CCOC(=O)c1cnc2c(C)cc(Cl)cc2c1NCCc1ccc(OC)c(OC)c1 | – | 8.49% (inactive) |
| CC1(C)N=C(SCc2ccccc2Cl)c2ccccc2N1 | – | 162% [at 57.1 µM] (inactive) |
| CCOc1ccccc1NC(=O)CN1CCCN(Cc2cccc(Cl)c2)S1(=O)=O | – | -0.932% (inactive) |
| COc1ccc(OC)c(-c2csc(-c3c(N)c(C(=O)c4ccccc4)n4ccccc34)n2)c1 | – | -0.518% (inactive) |
| COc1ccc(CNC(=O)c2cc3c(s2)-c2ccccc2OC3)cc1 | – | 1.59% (inactive) |
| COc1ccc(C)cc1NC(=O)CCc1c(C)nn(-c2ccc(N3CCOCC3)nn2)c1C | – | -14.2% (inactive) |
| CCOC(=O)c1c(NC(=O)c2cc(-c3ccc(Cl)cc3)on2)sc2c1CCCC2 | – | -0.226% (inactive) |
| CCN1CCN(CCCCOc2ccccc2F)CC1 | 50.1 µM (active) | – |
| COc1ccc(OC)c(Nc2nc(-c3ccc(O)c(O)c3)cs2)c1 | 50.1 µM (active) | – |
| COc1ccc(CNC(=O)c2cc3c(=O)[nH]c4ccc(C)cc4c3s2)c(OC)c1 | – | 9.8% (inactive) |
| O=C(CS(=O)(=O)c1cccc2nsnc12)N1CCN(c2cccc(Cl)c2)CC1 | – | -28.5% (inactive) |
| COc1ccc(Cn2c(=S)[nH]c3cc(C(=O)NCCCN4CCOCC4)ccc3c2=O)cc1 | – | -4.26% (inactive) |
| COc1ccccc1CNc1ccc(-c2nc(-c3ccccc3C)no2)cc1[N+](=O)[O-] | – | -15% (inactive) |
| CCOC(=O)C1CCCN(S(=O)(=O)c2cc(-c3cc(C)no3)ccc2OC)C1 (centres undefined) | – | 0.155% (inactive) |
| Cc1nn(-c2ccccc2)c(-n2cccc2)c1C(=O)O | – | 3.55% (inactive) |
| O=C(NCc1ccc(F)cc1)c1ccc2nc(N3CCCCC3)sc2c1 | – | 9.7% (inactive) |
| COc1ccc(OCc2ccc(-c3nc(C#N)c(N4CCN(c5ccccc5)CC4)o3)o2)cc1 | – | -28.8% (inactive) |
| O=C(Nc1ccc(Oc2ccccc2)cc1)C1CCN(S(=O)(=O)c2ccc(Cl)cc2)CC1 | – | -2.4% (inactive) |
| COc1ccc(-c2nn(-c3ccccc3)cc2/C=C\C(=O)N2CCOCC2)cc1[N+](=O)[O-] | – | 3.98% (inactive) |
| O=[N+]([O-])c1ccccc1S(=O)(=O)Nc1cccc2cccnc12 | 25.1 µM (active) | – |
| N#Cc1ccc(Oc2cc(C(F)(F)F)nc(-c3ccccn3)n2)cc1 | – | -6.1% (inactive) |
| CCCSc1nc2sc3c(c2c(=O)n1-c1cccc(Br)c1)CC(C)(C)OC3 | inactive | – |
| COc1ccc(C(F)(F)F)cc1NC(=O)c1sc2nc(-c3cccs3)ccc2c1N | – | 1.9% (inactive) |
| CCOCCCn1c(SCC(=O)Nc2ccc(CC)cc2)nc2ccccc2c1=O | – | 11.4% (inactive) |

| Structure (SMILES) | Potency | activity change, negative = inhibition |
| --- | --- | --- |
| COc1cccc(Cn2c(SCc3ccc(C(=O)N4CCC(C)CC4)cc3)nc3ccncc32)c1 | 22.4 µM (active) | – |
| CC(C)c1c(O)nc(SCCOc2ccc(Cl)cc2)[nH]c1=O | – | -22.7% (inactive) |
| CSC1=N/C(=C\C=C\c2cccs2)C(=O)S1 | 11.2 µM (active) | – |
| COC(=O)c1cnc(Nc2cc(C)ccc2OC)c2ccccc12 | – | 32.2% (inactive) |
| CCOc1ccccc1NC(=O)CSc1ncc(S(=O)(=O)c2ccc(C(C)(C)C)cc2)c(=O)[nH]1 | – | -14.3% (inactive) |
| CCOC(=O)Cn1c(=O)n(-c2ccccc2OC)c2nc(-c3cccc(F)c3)nc(C(N)=O)c21 | – | -12.6% (inactive) |
| CC1CCN(c2nc3ccc(C(=O)N4CCN(c5ccccc5)CC4)cc3s2)CC1 | – | -37% (inactive) |
| COc1ccc(N2CCN(S(=O)(=O)CCNC(=O)C(c3ccccc3)c3ccccc3)CC2)cc1 | – | 1.98% (inactive) |
| CC(=O)N1CCCc2cc(S(=O)(=O)N3CCC(C(=O)NCc4ccc(F)cc4)CC3)ccc21 | – | -6.68% (inactive) |
| C#CCOCCOCCOCCNc1nc(N2CCN(C(=O)[C@H](CCC(=O)O)n3cc(C(N)CO)nn3)CC2)nc(N2CCN(C(=O)[C@H](Cc3ccc(O)cc3)n3cc(C(N)[C@H](C)CC)nn3)CC2)n1 (some centres undefined) | 39.8 µM (active) | – |
| Cc1cccc(N2CCN(C(=O)c3ccc4c(c3)CCN4S(=O)(=O)c3ccccc3)CC2)c1C | – | -22% (inactive) |
| Cc1cc(C)c(NC(=O)Cn2c(SCC(=O)NCc3ccccc3)nc3ccccc32)c(C)c1 | – | -19.9% (inactive) |
| CCC(=O)N1CCc2cc(CNC(=O)Nc3ccccc3Cl)ccc21 | – | -7.45% (inactive) |
| Cc1cc(Nc2cccc(C(F)(F)F)c2)nc2ccc(NC(=O)c3ccc(=O)[nH]c3)cc12 | – | -5% (inactive) |
| Cc1ccc(-c2nn3c(=O)cc(CN4CCN(S(=O)(=O)c5ccc(Cl)cc5)CC4)nc3s2)cc1 | – | -2.85% (inactive) |
| CCc1cccc(NC(=O)CN(c2ccc(C)c(C)c2)S(=O)(=O)c2ccsc2C(=O)OC)c1 | – | -6.76% (inactive) |
| CCc1ccc(CN(Cc2ccco2)C(=O)c2ccccc2Cl)cc1 | – | 28.6% (inactive) |
| COc1ccccc1CNC(=O)c1ccc(CS(=O)(=O)c2ccccc2)o1 | – | -5.07% (inactive) |
| COc1cc(C(=O)Nc2ccc(-n3c(C)nc4ccccc4c3=O)cc2)cc(OC)c1OC | – | -14.7% (inactive) |
| CCCn1c2ccccc2c2cnn(CC(=O)N3CCCC(C(=O)OCC)C3)c(=O)c21 (centres undefined) | – | 2.57% (inactive) |
| CCOC(=O)Nc1ccc2c(c1)N(C(=O)CN1CCN3CCCC3C1)c1ccccc1CC2 (centres undefined) | 70.8 µM (active) | – |
| CCOc1ccc(-c2cc(C)n3nc(C(=O)Nc4ccc(C)c(C)c4)cc3n2)cc1 | – | -6.73% (inactive) |
| O=c1[nH]c2ccccc2n2c(-c3ccccc3)nnc12 | 20 µM (active) | – |
| CCN(CCCNC(=O)c1ccc2c(c1)NC(=O)CN2C)c1cccc(C)c1 | 50.1 µM (active) | – |
| O=C(Nc1nnc(C2CC2)s1)c1ccccn1 | 5.62 µM (active) | – |

| Structure (SMILES) | Potency | activity change, negative = inhibition |
| --- | --- | --- |
| O=C(NCCCc1ccccc1)c1ccc2c(c1)sc1nc(-c3ccc(F)cc3)cn12 | – | -22.3% (inactive) |
| O=C1c2ccccc2C(=O)C1c1ccccc1F | – | -9.2% (inactive) |
| CCN(CC)c1ccc(NS(=O)(=O)c2cc(-c3cc(C)no3)ccc2C)c(C)c1 | 11.2 µM (active) | – |
| COc1ccc(NC(=O)CSc2nc3ccccc3n2CC(=O)N2CCCCC2C)cc1 (centres undefined) | – | -14.8% (inactive) |
| COc1ccccc1CNC(=O)c1ccc(-n2c(C)cc3c2CCCC3)cc1 | – | -9.34% (inactive) |
| Cc1cccc(OCC(=O)N(Cc2ccc(C(C)C)cc2)Cc2ccco2)c1C | – | 42% (inactive) |
| CCOCCCNCc1cc(Br)ccc1OCC | – | -14.7% (inactive) |
| C#CCOCCOCCOCCNc1nc(N2CCN(C(=O)Cn3cc(CCCCN)nn3)CC2)nc(N2CCN(C(=O)[C@H](CCCCN)n3cc(CCC(=O)O)nn3)CC2)n1 | – | 3.13% (inactive) |
| COCc1ccc(C(=O)N2CCc3c([nH]c4ccccc34)C2c2ccccn2)s1 (centres undefined) | 35.5 µM (active) | – |
| CCC(CC)c1nnc(NC(=O)C2=COCCO2)s1 | – | 4.03% (inactive) |
| COc1ccc(OC)c(CNC(=O)Cn2nc(C)c3c(C)n(-c4ccccc4)nc3c2=O)c1 | – | -15.4% (inactive) |
| N#Cc1ccccc1Cn1cnc2nc3c(cc2c1=O)CCCC3 | – | -3.89% (inactive) |
| CC(O)c1ccc(OCCN(C)c2ccccn2)cc1 (centres undefined) | – | 0.0135% (inactive) |
| Cc1cc(C=O)c(C)n1-c1ccc(NC2CCCCC2)c([N+](=O)[O-])c1 | 10 µM (active) | – |
| CCOc1ccccc1CNCc1c(C(=O)O)c(C)n(Cc2ccc(C)cc2)c1C | – | -15.7% (inactive) |
| OC(CNCc1ccc2c(c1)OCO2)COc1ccccc1 (centres undefined) | – | -13.4% (inactive) |
| CCC(=O)Nc1cccc(C(=O)OCc2cc(=O)n3nc(CC)sc3n2)c1 | – | -13.9% (inactive) |
| CC(=O)c1ccc(NC(=O)c2nc3nc(C)cc(C(F)F)n3n2)cc1 | – | 0.583% (inactive) |
| CCCCc1nn2c(=O)cc(COC(=O)c3ccc(NC(=O)c4ccccc4C)cc3)nc2s1 | – | -9.26% (inactive) |
| Cc1cc(NC(=O)CSc2nnc(-c3ccc(Cl)s3)o2)no1 | 39.8 µM (active) | – |
| Cc1cc(=O)n2[nH]c(-c3cccc(Cl)c3)cc2n1 | – | -1.33% (inactive) |
| O=C(CSc1n[nH]c(-c2ccccc2)n1)N1CCCCC1 | – | 6.63% (inactive) |
| CCc1nnc2c3ccccc3nc(N3CCN(c4ccc(C)cc4C)CC3)n12 | – | 4.68% [at 57.1 µM] (inactive) |
| Cc1ccc(Cl)cc1N1CCN(C(=O)CN2C(=O)COc3ccc(S(=O)(=O)N4CCOCC4)cc32)CC1 | – | 4.23% (inactive) |
